Laboratory results: PubChem BioAssay (NCI)
About 83,000 compounds went through this panel and 20% of them were active in at least one assay; those are over-represented in the sample as a whole.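 A percent growth of 40 corresponds to 60% growth inhibition; 0 means no net growth; -100 means all cells died. Active threshold: below 10.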 Calls of active or inactive are those of the source.

What was measured:
Assay in all cases: NCI-60 one-dose screen, 48 h (100 = growth as untreated, 0 = no growth, -100 = all killed)
Conditions in all cases: 10 µM unless noted
HCT-15 colon = tested on: HCT-15 colon
HT29 colon = tested on: HT29 colon
SNB-75 CNS = tested on: SNB-75 CNS
SNB-19 CNS = tested on: SNB-19 CNS
U251 CNS = tested on: U251 CNS
PC-3 prostate = tested on: PC-3 prostate
SK-MEL-5 melanoma = tested on: SK-MEL-5 melanoma
UACC-62 melanoma = tested on: UACC-62 melanoma
LOX IMVI melanoma = tested on: LOX IMVI melanoma
SK-MEL-28 melanoma = tested on: SK-MEL-28 melanoma

Measured: growth

Cc1ccccc1-n1c(C)nc2cc(NC(=O)c3ccc(Cl)cc3)ccc2c1=O
inactive: HCT-15 colon 63.7% | HT29 colon 62.9% | SNB-75 CNS 103% | SNB-19 CNS 75.9% | U251 CNS 77.6% | PC-3 prostate 61.2% | UACC-62 melanoma 42.2% | LOX IMVI melanoma 69.4% | SK-MEL-28 melanoma 79.5%
active: SK-MEL-5 melanoma 0.858%

CC(O)CN(CCO)CCN(CCO)CC(C)O (stereo not given)
inactive: HCT-15 colon 101% | HT29 colon 100% | SNB-75 CNS 98.7% | SNB-19 CNS 105% | U251 CNS 106% | PC-3 prostate 106% | SK-MEL-5 melanoma 106% | UACC-62 melanoma 101% | LOX IMVI melanoma 98% | SK-MEL-28 melanoma 106%

O=c1c2c(c3ccccc3n1-c1ccccc1)NC(=S)NC2c1ccc(Cl)cc1 (stereo not given)
inactive: HCT-15 colon 28.6% | HT29 colon 41.5% | SNB-75 CNS 41% | SNB-19 CNS 39.7% | U251 CNS 32.4% | UACC-62 melanoma 22.4% | SK-MEL-28 melanoma 48.2%
active: PC-3 prostate -4.33% | SK-MEL-5 melanoma 1.08% | LOX IMVI melanoma 8.65%

O=C(O)c1ccc(Br)nc1
inactive: HCT-15 colon 97.8% | HT29 colon 96.1% | SNB-75 CNS 81.7% | SNB-19 CNS 95.3% | U251 CNS 93.8% | PC-3 prostate 97.3% | SK-MEL-5 melanoma 102% | UACC-62 melanoma 95.8% | LOX IMVI melanoma 97.2% | SK-MEL-28 melanoma 104%

CC(O)CN(CC(C)O)N(CC(C)O)CC(C)O (stereo not given)
inactive: HCT-15 colon 93.6% | HT29 colon 99.3% | SNB-75 CNS 93.1% | SNB-19 CNS 99.1% | U251 CNS 90.9% | PC-3 prostate 99.4% | SK-MEL-5 melanoma 105% | UACC-62 melanoma 102% | LOX IMVI melanoma 93.7% | SK-MEL-28 melanoma 107%

Cc1c(C(N)=O)sc2c1c(=O)n(Cc1ccccc1)c1nnc(S(C)(=O)=O)n21
inactive: HCT-15 colon 96.1% | HT29 colon 88.2% | SNB-75 CNS 94.4% | SNB-19 CNS 93.2% | U251 CNS 98.7% | PC-3 prostate 47.8% | SK-MEL-5 melanoma 74.8% | UACC-62 melanoma 78.1% | LOX IMVI melanoma 81.2% | SK-MEL-28 melanoma 96.2%

COc1cc(-c2nn(-c3ccc(NC(=O)c4ccc(Cl)c(C(F)(F)F)c4)cc3)cc2-c2ccncc2)ccc1Cl
active: HCT-15 colon -44.1% | HT29 colon -75.5% | SNB-75 CNS -7.6% | PC-3 prostate 2.37% | SK-MEL-5 melanoma -93.3% | UACC-62 melanoma -0.867%
inactive: SNB-19 CNS 32.9% | U251 CNS 22.2% | LOX IMVI melanoma 21.6% | SK-MEL-28 melanoma 35.7%

COc1ccc(CN2C(=O)/C(=C\C(=O)c3ccc(OCCN4CCCCC4)cc3)c3ccccc32)cc1
inactive: SNB-75 CNS 83.8% | SNB-19 CNS 84% | U251 CNS 80% | PC-3 prostate 81.4% | SK-MEL-5 melanoma 90.9% | UACC-62 melanoma 73.5% | SK-MEL-28 melanoma 91.5%
active: HCT-15 colon 7.62% | HT29 colon 8.95% | LOX IMVI melanoma 8.81%

C#CCCCCCCC[C@@H]1OC(=O)[C@H]([C@@H](C)CC)NC(=O)[C@@H]([C@@H](C)CC)NC(=O)CC(=O)[C@@H]1C
inactive: HCT-15 colon 97.3% | HT29 colon 122% | SNB-75 CNS 80.9% | SNB-19 CNS 97.6% | U251 CNS 105% | PC-3 prostate 90.8% | SK-MEL-5 melanoma 102% | UACC-62 melanoma 83% | LOX IMVI melanoma 92% | SK-MEL-28 melanoma 109%

C=C[C@]1(C)C=C2C(=O)[C@@]3(O)OC[C@@]4(CCCC(C)(C)C43O)C2(O)C(O)C1 (stereo not given in full)
inactive: HCT-15 colon 12.9% | SNB-75 CNS 69.6% | SNB-19 CNS 99.3% | U251 CNS 53.9% | PC-3 prostate 55.2% | SK-MEL-5 melanoma 91.6% | UACC-62 melanoma 86.3% | LOX IMVI melanoma 12.2% | SK-MEL-28 melanoma 47.2%
active: HT29 colon -68.6%

CC([C@H]1CC=C2C3CCC4=C[C@@H](N(C)C)CC[C@]4(C)C3CC[C@@]21C)N(C)C (stereo not given in full)
active: HCT-15 colon -20.7% | HT29 colon -18.3% | UACC-62 melanoma -58.3% | LOX IMVI melanoma -46.5% | SK-MEL-28 melanoma -33.6%
inactive: SNB-75 CNS 32.4% | SNB-19 CNS 79.7% | U251 CNS 31.5% | PC-3 prostate 42.3% | SK-MEL-5 melanoma 23.6%

O=C(N/N=C/c1coc2ccccc2c1=O)c1cc2oc(-c3ccccc3)cc2[nH]1
inactive: HCT-15 colon 100% | HT29 colon 107% | SNB-75 CNS 83.8% | SNB-19 CNS 92.9% | U251 CNS 97.9% | PC-3 prostate 72.1% | SK-MEL-5 melanoma 84% | UACC-62 melanoma 94.6% | LOX IMVI melanoma 98.4% | SK-MEL-28 melanoma 91.9%

c1cc(C2CCCCC2)ccc1OCCCCCCN1CCNCC1
inactive: SNB-75 CNS 31.2% | SNB-19 CNS 57.6% | PC-3 prostate 27.5% | SK-MEL-5 melanoma 34.4% | UACC-62 melanoma 70.3% | SK-MEL-28 melanoma 60.1%
active: HCT-15 colon -64.5% | HT29 colon 4.38% | U251 CNS -8.72% | LOX IMVI melanoma -90.5%

CCCCS(=O)(=O)c1cc(Nc2ccc(O)c3c2C(=O)c2ccccc2C3=O)ccc1C
active: SK-MEL-5 melanoma -13.5%
inactive: HCT-15 colon 66.8% | HT29 colon 51.5% | SNB-75 CNS 106% | SNB-19 CNS 66.7% | U251 CNS 80.7% | PC-3 prostate 80.7% | UACC-62 melanoma 32.8% | LOX IMVI melanoma 51.5% | SK-MEL-28 melanoma 71.5%

Cc1nnc(-c2cc3c(ccc4ccccc43)oc2=O)c2cn(-c3ccc(Cl)cc3)nc12
inactive: HCT-15 colon 87.4% | HT29 colon 95.4% | SNB-75 CNS 82.4% | SNB-19 CNS 96.4% | U251 CNS 87.1% | PC-3 prostate 88.6% | SK-MEL-5 melanoma 96% | UACC-62 melanoma 90.9% | LOX IMVI melanoma 79.9% | SK-MEL-28 melanoma 118%

C=CCNCCC#N
inactive: HCT-15 colon 99.9% | HT29 colon 105% | SNB-75 CNS 79.1% | SNB-19 CNS 102% | U251 CNS 107% | PC-3 prostate 98.5% | SK-MEL-5 melanoma 99.1% | UACC-62 melanoma 109% | LOX IMVI melanoma 59.5% | SK-MEL-28 melanoma 106%

O=C(/C=C1\C(=O)N(Cc2ccccc2)c2ccccc21)c1ccc(OCCN2CCCCC2)cc1
inactive: SNB-75 CNS 78.7% | SNB-19 CNS 88.1% | U251 CNS 50.7% | PC-3 prostate 56.9% | SK-MEL-5 melanoma 94.9% | UACC-62 melanoma 69.5% | SK-MEL-28 melanoma 96.9%
active: HCT-15 colon -49.9% | HT29 colon -58% | LOX IMVI melanoma -37.2%

CCCNC(=O)Oc1ccc(/C(=C(/C)Cc2ccc(OC)cc2)c2ccc(OCCN3CCCC3)cc2)cc1
inactive: HCT-15 colon 16.9% | SNB-75 CNS 48.2% | SNB-19 CNS 78.6% | U251 CNS 48.6% | PC-3 prostate 56.4% | SK-MEL-5 melanoma 11.7% | UACC-62 melanoma 52.5% | LOX IMVI melanoma 48.4% | SK-MEL-28 melanoma 55.8%
active: HT29 colon 0.741%

O=C1C(Cl)=C(SC2=NCCN2)C(=O)c2ccccc21
inactive: HCT-15 colon 83.3% | HT29 colon 102% | SNB-75 CNS 153% | SNB-19 CNS 92.3% | U251 CNS 63.9% | PC-3 prostate 64.5% | UACC-62 melanoma 74.3% | LOX IMVI melanoma 18% | SK-MEL-28 melanoma 78.9%
active: SK-MEL-5 melanoma -29.6%

CC(=O)N1N=C(c2ccc(Cl)cc2)CC1c1cn(-c2ccccc2)nc1-c1ccc([N+](=O)[O-])cc1 (stereo not given)
inactive: HCT-15 colon 92.6% | HT29 colon 93.8% | SNB-75 CNS 72.5% | SNB-19 CNS 90.1% | U251 CNS 96.9% | PC-3 prostate 108% | SK-MEL-5 melanoma 101% | UACC-62 melanoma 85.1% | LOX IMVI melanoma 97.8% | SK-MEL-28 melanoma 110%

Cc1nc(NC(=S)Nc2ccc(F)cc2)sc1C(=O)NNC(=S)Nc1ccc(F)cc1
inactive: HCT-15 colon 61.9% | HT29 colon 61.7% | SNB-75 CNS 113% | SNB-19 CNS 76.9% | U251 CNS 53.1% | PC-3 prostate 52.1% | SK-MEL-5 melanoma 48.8% | UACC-62 melanoma 36.9% | LOX IMVI melanoma 70.6% | SK-MEL-28 melanoma 78%

COc1ccc(Oc2[nH]n(C3=Nc4ccccc4Sc4ccccc43)c(=O)c2C#N)cc1
inactive: HCT-15 colon 101% | HT29 colon 113% | SNB-75 CNS 121% | SNB-19 CNS 101% | U251 CNS 107% | PC-3 prostate 82.8% | SK-MEL-5 melanoma 84.8% | UACC-62 melanoma 69.9% | LOX IMVI melanoma 95.3% | SK-MEL-28 melanoma 108%

CCCCCCCCCCCCc1ccc([N+](CC)(CC)CC)cc1
active: SK-MEL-5 melanoma -75.5%
inactive: HCT-15 colon 96% | HT29 colon 39.3% | SNB-75 CNS 33.5% | SNB-19 CNS 31.7% | U251 CNS 29.6% | PC-3 prostate 25.1% | UACC-62 melanoma 11.1% | LOX IMVI melanoma 32.9% | SK-MEL-28 melanoma 28.9%

COc1ccc(Cn2cc3c(c2-c2ccc(OC)cc2)CCc2cnoc2-3)cc1
inactive: HCT-15 colon 14.2% | SNB-75 CNS 11.4% | SNB-19 CNS 45.5% | U251 CNS 24% | PC-3 prostate 24.8% | SK-MEL-5 melanoma 10.6% | UACC-62 melanoma 44% | LOX IMVI melanoma 32.2% | SK-MEL-28 melanoma 51.2%
active: HT29 colon 7.18%

O=C(/C=C/c1ccc(Br)cc1)c1ccccc1
inactive: HCT-15 colon 72.5% | HT29 colon 69.8% | SNB-75 CNS 101% | SNB-19 CNS 86.9% | U251 CNS 69% | PC-3 prostate 82% | SK-MEL-5 melanoma 95.3% | UACC-62 melanoma 92.2% | LOX IMVI melanoma 59.6% | SK-MEL-28 melanoma 109%

CCCCCCCCCCCCCCCCCC1=NCCN1CCNC(C)=O
inactive: HCT-15 colon 74.6% | HT29 colon 57.3% | SNB-75 CNS 83.5% | SNB-19 CNS 101% | U251 CNS 79.1% | PC-3 prostate 80.3% | SK-MEL-5 melanoma 102% | UACC-62 melanoma 107% | SK-MEL-28 melanoma 98.1%
active: LOX IMVI melanoma -14.6%

O=C(Nc1ccc(-n2cc(-c3ccncc3)c(-c3ccc(Cl)c(O)c3)n2)cc1)Nc1cc(C(F)(F)F)cc(C(F)(F)F)c1
active: HT29 colon 0.312% | SNB-75 CNS -0.49% | PC-3 prostate 4.61% | SK-MEL-5 melanoma -24.4% | UACC-62 melanoma 5.53%
inactive: HCT-15 colon 15.6% | SNB-19 CNS 27.1% | U251 CNS 15.8% | LOX IMVI melanoma 19.8% | SK-MEL-28 melanoma 16.1%
